# Laboratory results from article PMC5540273 (PLoS ONE, 2017).
# Test system: T1, ASK2
# T1 construct: gene MAP3K6
# Settings: concentration: 1 μM,replicates: in singlicate; n = 1
# 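Note: KINOMEscan kinase panel screen.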
row,Compound,%Inh
1,CS(=O)c1ccc(-c2coc3ccc(-c4n[nH]c(=O)o4)cc23)cc1 (centres unmarked),23%
2,O=C(Nc1cccc(Oc2ccc3nccn3n2)c1)Nc1cccc(C(F)(F)F)c1,4%
3,CCNCC(Cc1ccccc1)NC(=O)c1cc(Br)c(-c2ccnc3[nH]ccc23)s1.Cl.Cl (centres unmarked) [GSK1383280],0%
4,COC(=O)Nc1nc2cc(Oc3ccc(NC(=O)Nc4cc(C(F)(F)F)ccc4Cl)cc3)ccc2[nH]1.Cl [GW697465],0%
5,COc1cc2nccc(Nc3ccc(Oc4ccccc4)cc3)c2cc1OC.Cl [GI261656],0%
6,Cc1ccc2c(-c3ccnc(Nc4ccc(C(F)(F)F)cc4)n3)cnn2n1 [GW819776],0%
7,O=C(Nc1ccccc1)c1cccc(Oc2ccc3nccn3n2)c1,3%
8,C[C@@H](Oc1cc(-n2cnc3cc(-c4ccncc4)ccc32)sc1C(N)=O)c1ccccc1Cl [GSK479719],8%
9,CS(=O)(=O)Nc1ccc(-c2ccnc3[nH]ccc23)cc1 [GSK993273],21%
10,NC(=O)c1ccc(-c2cc3ncnc(SCC(=O)O)c3s2)cc1,0%
11,CN(c1ccc2c(c1)nc(NCc1ccc(F)cc1)n2C)c1ccnc(Nc2ccc(CS(C)(=O)=O)cc2)n1.Cl [GW813244],0%
12,Cn1ccc2ncnc(Oc3ccc(NC(=O)Nc4cccc(C(F)(F)F)c4)c(F)c3)c21,0%
13,CCOC(=O)N1CCC(n2cnc(-c3ccc(F)cc3)c2-c2ccnc(N)n2)CC1 [SB-219952],0%
14,Cc1cccc2c(-c3ccncc3)c(-c3ccc(F)cc3)nn12.Cl [GW461487],0%
15,N#Cc1cccc(C(=O)NC2CCN(c3ccnc(Nc4ccc(F)cc4)n3)C2)c1 (centres unmarked) [GSK1379708],0%
16,Cc1n[nH]c2cc(Nc3ccnc(Nc4cccc(CN5CCOCC5)c4)n3)ccc12 [GW682569],0%
17,Cn1cc(-c2cccc3c(N)c(C(N)=O)nnc23)cn1,33%
18,Nc1nccc(-c2ccc3c(N)n[nH]c3c2)n1 [GSK1034945],0%
19,C[C@@H]1CNc2c(sc3ccc4nc(-c5ccc(O)cc5)ccc4c23)C(=O)N1,0%

row,Compound,%Inh
1,COc1cccc(C2=C(Nc3cccc(Cl)c3)C(=O)NC2=O)c1 [SB-341556],22%
2,CCn1c(-c2nonc2N)nc2cncc(Br)c21 [SB-738004],0%
3,COc1cc2c(Nc3ccc(NC(=O)c4ccccc4)cc3)ncnc2cc1OCCCN1CCOCC1 [GSK301329],20%
4,O=C1NCCc2[nH]c(-c3ccncc3)cc21,0%
5,Cc1ccc(Nc2ccnc(Nc3ccc4c(c3)CS(=O)(=O)C4)n2)cc1O.Cl [GW579362],3%
6,O=C(Nc1n[nH]c2cc(-c3ccco3)ccc12)C1CC1 [SB-737447],4%
7,CN(c1cccc(CNc2nc(Nc3ccc4c(c3)CC(=O)N4)ncc2C(F)(F)F)c1)S(C)(=O)=O,0%
8,Cc1ccc(C(=O)Nc2ccc(Oc3ccc4nc(NC(=O)C5CC5)cn4c3)c(F)c2)c(=O)n1-c1ccccc1,0%
9,COC(=O)c1cccc(NC(=O)NC2CCN(c3ccnc(NCc4ccc(F)cc4)n3)CC2)c1 [GSK1379860],4%
10,Cl.c1ccc(Oc2ccc(Nc3ccnc4cc(-c5ccc(CN6CCNCC6)o5)ccc34)cc2)nc1 [GW567142],0%
11,O=C(NCC1CC1)c1ccc(-c2cc(C(=O)NC3CC3)ccc2F)cc1 [GW810445],0%
12,C[C@@H](Oc1cc(-n2cnc3cc(-c4cnn(C)c4)ccc32)sc1C(N)=O)c1ccccc1Cl [GSK580432],15%
13,CC(C)c1nc(-c2cccc(NS(=O)(=O)c3ccccc3)c2)c(-c2ccnc(Nc3ccc4c(c3)CN(C)CC4)n2)s1 [GSK1649598],4%
14,C[C@@H](Oc1cc(-n2cnc3ccc(-c4ccncc4)cc32)sc1C(N)=O)c1ccccc1Cl [GSK483724],0%
15,CCn1c(-c2nonc2N)nc2cncc(CNC3CCNCC3)c21.Cl [SB-747651],8%
16,CC(C)S(=O)(=O)N1CCN(Cc2ccc3c(c2)nc(NC(=O)c2ccsc2)n3C[C@H](O)c2ccccc2)CC1 [GW635815],0%
17,COc1cc(Nc2nccc(N3CCC(NC(=O)c4cccc(C#N)c4)C3)n2)cc(OC)c1OC (centres unmarked) [GSK1379751],0%
18,Cc1ccc(CC(=O)N2CCc3cc(-c4cn(C)c5ncnc(N)c45)ccc32)cc1 [GSK2634758],0%

# Test system: AURKA
# Settings: concentration: 1 μM,replicates: in singlicate; n = 1
row,Compound,%Inh
1,CS(=O)c1ccc(-c2coc3ccc(-c4n[nH]c(=O)o4)cc23)cc1 (centres unmarked),13%
2,O=C(Nc1cccc(Oc2ccc3nccn3n2)c1)Nc1cccc(C(F)(F)F)c1,0%
3,CCNCC(Cc1ccccc1)NC(=O)c1cc(Br)c(-c2ccnc3[nH]ccc23)s1.Cl.Cl (centres unmarked) [GSK1383280],96.2%
4,COC(=O)Nc1nc2cc(Oc3ccc(NC(=O)Nc4cc(C(F)(F)F)ccc4Cl)cc3)ccc2[nH]1.Cl [GW697465],0%
5,COc1cc2nccc(Nc3ccc(Oc4ccccc4)cc3)c2cc1OC.Cl [GI261656],22%
6,Cc1ccc2c(-c3ccnc(Nc4ccc(C(F)(F)F)cc4)n3)cnn2n1 [GW819776],11%
7,O=C(Nc1ccccc1)c1cccc(Oc2ccc3nccn3n2)c1,0%
8,C[C@@H](Oc1cc(-n2cnc3cc(-c4ccncc4)ccc32)sc1C(N)=O)c1ccccc1Cl [GSK479719],0%
9,CS(=O)(=O)Nc1ccc(-c2ccnc3[nH]ccc23)cc1 [GSK993273],39%
10,NC(=O)c1ccc(-c2cc3ncnc(SCC(=O)O)c3s2)cc1,0%
11,CN(c1ccc2c(c1)nc(NCc1ccc(F)cc1)n2C)c1ccnc(Nc2ccc(CS(C)(=O)=O)cc2)n1.Cl [GW813244],77%
12,Cn1ccc2ncnc(Oc3ccc(NC(=O)Nc4cccc(C(F)(F)F)c4)c(F)c3)c21,5%
13,CCOC(=O)N1CCC(n2cnc(-c3ccc(F)cc3)c2-c2ccnc(N)n2)CC1 [SB-219952],19%
14,Cc1cccc2c(-c3ccncc3)c(-c3ccc(F)cc3)nn12.Cl [GW461487],7%
15,N#Cc1cccc(C(=O)NC2CCN(c3ccnc(Nc4ccc(F)cc4)n3)C2)c1 (centres unmarked) [GSK1379708],0%
16,Cc1n[nH]c2cc(Nc3ccnc(Nc4cccc(CN5CCOCC5)c4)n3)ccc12 [GW682569],98.9%
17,Cn1cc(-c2cccc3c(N)c(C(N)=O)nnc23)cn1,6%
18,Nc1nccc(-c2ccc3c(N)n[nH]c3c2)n1 [GSK1034945],0%
19,C[C@@H]1CNc2c(sc3ccc4nc(-c5ccc(O)cc5)ccc4c23)C(=O)N1,42%

row,Compound,%Inh
1,COc1cccc(C2=C(Nc3cccc(Cl)c3)C(=O)NC2=O)c1 [SB-341556],0%
2,CCn1c(-c2nonc2N)nc2cncc(Br)c21 [SB-738004],14%
3,COc1cc2c(Nc3ccc(NC(=O)c4ccccc4)cc3)ncnc2cc1OCCCN1CCOCC1 [GSK301329],94.5%
4,O=C1NCCc2[nH]c(-c3ccncc3)cc21,28%
5,Cc1ccc(Nc2ccnc(Nc3ccc4c(c3)CS(=O)(=O)C4)n2)cc1O.Cl [GW579362],100%
6,O=C(Nc1n[nH]c2cc(-c3ccco3)ccc12)C1CC1 [SB-737447],46%
7,CN(c1cccc(CNc2nc(Nc3ccc4c(c3)CC(=O)N4)ncc2C(F)(F)F)c1)S(C)(=O)=O,93.8%
8,Cc1ccc(C(=O)Nc2ccc(Oc3ccc4nc(NC(=O)C5CC5)cn4c3)c(F)c2)c(=O)n1-c1ccccc1,0%
9,COC(=O)c1cccc(NC(=O)NC2CCN(c3ccnc(NCc4ccc(F)cc4)n3)CC2)c1 [GSK1379860],0%
10,Cl.c1ccc(Oc2ccc(Nc3ccnc4cc(-c5ccc(CN6CCNCC6)o5)ccc34)cc2)nc1 [GW567142],20%
11,O=C(NCC1CC1)c1ccc(-c2cc(C(=O)NC3CC3)ccc2F)cc1 [GW810445],0%
12,C[C@@H](Oc1cc(-n2cnc3cc(-c4cnn(C)c4)ccc32)sc1C(N)=O)c1ccccc1Cl [GSK580432],38%
13,CC(C)c1nc(-c2cccc(NS(=O)(=O)c3ccccc3)c2)c(-c2ccnc(Nc3ccc4c(c3)CN(C)CC4)n2)s1 [GSK1649598],23%
14,C[C@@H](Oc1cc(-n2cnc3ccc(-c4ccncc4)cc32)sc1C(N)=O)c1ccccc1Cl [GSK483724],0%
15,CCn1c(-c2nonc2N)nc2cncc(CNC3CCNCC3)c21.Cl [SB-747651],6%
16,CC(C)S(=O)(=O)N1CCN(Cc2ccc3c(c2)nc(NC(=O)c2ccsc2)n3C[C@H](O)c2ccccc2)CC1 [GW635815],8%
17,COc1cc(Nc2nccc(N3CCC(NC(=O)c4cccc(C#N)c4)C3)n2)cc(OC)c1OC (centres unmarked) [GSK1379751],68%
18,Cc1ccc(CC(=O)N2CCc3cc(-c4cn(C)c5ncnc(N)c45)ccc32)cc1 [GSK2634758],8%
